# Test results published in the supplement of paper PMC10849652.
# About 8,800 targets were measured; listed, in parts, are those with a hit and a random draw of the rest. About 0.5% of all pairs of compound and target were hits. Values without a mark were called inactive.
# What was measured:
# Experiment in all cases: log2 fold change, soluble protein after heating vs DMSO (PISA); higher = thermal stabilisation; K562 lysate, 10 uM; active = over 0.2 and 3.5 SD of the protein, either way, in both replicates (recomputed)
# [1] = compound: NCC(=O)Nc1ccc(-n2nc(C(F)(F)F)cc2-c2ccc3c(ccc4ccccc43)c2)cc1
# How it was run: (§1)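 K562 pellets were dounce-homogenised in PBS pH 7.4 containing 1 mM MgCl2, and the crude extract, at 1 mg/mL protein, was exposed to 10 μM compound for 30 min. Aliquots were heated for 3 min across 48°C-58°C, pooled, brought to 0.5% NP-40 at 4°C and spun at 21,000xg for 90 min, with the supernatant taken as soluble protein. TMTpro 16plex LC-MS/MS with equalised channel sums quantified that protein. Values are log-two fold changes in thermal stability relative to solvent controls, taken from duplicates.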
# [2] = compound: O=C(CCCCCCC(=O)Nc1ccccc1)NO [vorinostat]
# How it was run: as §1
# [3] = compound: O=C(O)c1ccc2c(c1)nc(Nc1cccc(Cl)c1)c1ccncc12 [silmitasertib]
# How it was run: as §1
# [4] = compound: O=C1NC(=O)C(c2cnc3ccccn23)=C1c1cn2c3c(cc(F)cc13)CN(C(=O)N1CCCCC1)CC2
# How it was run: as §1
# [5] = compound: c1cn2cc(-c3ccc4cn[nH]c4c3)nc(Nc3ccc(N4CCOCC4)cc3)c2n1 [entospletinib]
# How it was run: as §1
# Chain of UniProt O14617 (O14617 whole entry, looked up): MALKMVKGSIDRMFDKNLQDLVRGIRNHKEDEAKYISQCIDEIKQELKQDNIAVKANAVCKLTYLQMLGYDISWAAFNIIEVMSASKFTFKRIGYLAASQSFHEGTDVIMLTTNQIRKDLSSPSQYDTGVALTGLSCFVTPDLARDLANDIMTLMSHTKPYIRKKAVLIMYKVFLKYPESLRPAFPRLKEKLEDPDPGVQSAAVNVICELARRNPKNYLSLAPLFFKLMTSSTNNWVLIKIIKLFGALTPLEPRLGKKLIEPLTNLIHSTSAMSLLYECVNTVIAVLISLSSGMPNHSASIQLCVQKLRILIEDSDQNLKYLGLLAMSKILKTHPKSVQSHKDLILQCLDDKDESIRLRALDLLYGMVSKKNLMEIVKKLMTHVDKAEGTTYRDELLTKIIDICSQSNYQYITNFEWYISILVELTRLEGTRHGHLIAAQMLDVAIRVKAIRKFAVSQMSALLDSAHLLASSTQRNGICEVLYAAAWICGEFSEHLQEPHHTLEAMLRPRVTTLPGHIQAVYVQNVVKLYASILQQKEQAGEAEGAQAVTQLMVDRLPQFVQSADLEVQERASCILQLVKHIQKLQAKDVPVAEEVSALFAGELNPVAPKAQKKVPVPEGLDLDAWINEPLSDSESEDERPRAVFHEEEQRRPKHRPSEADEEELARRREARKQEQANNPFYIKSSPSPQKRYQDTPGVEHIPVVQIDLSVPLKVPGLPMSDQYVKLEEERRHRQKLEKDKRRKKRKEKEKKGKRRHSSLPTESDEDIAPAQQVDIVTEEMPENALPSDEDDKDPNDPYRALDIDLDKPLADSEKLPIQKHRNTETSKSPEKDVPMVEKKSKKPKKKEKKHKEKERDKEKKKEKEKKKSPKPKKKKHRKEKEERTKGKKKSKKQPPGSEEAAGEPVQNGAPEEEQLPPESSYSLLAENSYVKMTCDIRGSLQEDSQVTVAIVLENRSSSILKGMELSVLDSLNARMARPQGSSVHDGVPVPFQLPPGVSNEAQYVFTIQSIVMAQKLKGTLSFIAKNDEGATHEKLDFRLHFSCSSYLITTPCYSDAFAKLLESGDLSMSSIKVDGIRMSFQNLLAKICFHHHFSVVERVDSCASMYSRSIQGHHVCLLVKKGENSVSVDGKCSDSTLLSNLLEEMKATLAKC
# Chain of UniProt P28288 (P28288 whole entry, looked up): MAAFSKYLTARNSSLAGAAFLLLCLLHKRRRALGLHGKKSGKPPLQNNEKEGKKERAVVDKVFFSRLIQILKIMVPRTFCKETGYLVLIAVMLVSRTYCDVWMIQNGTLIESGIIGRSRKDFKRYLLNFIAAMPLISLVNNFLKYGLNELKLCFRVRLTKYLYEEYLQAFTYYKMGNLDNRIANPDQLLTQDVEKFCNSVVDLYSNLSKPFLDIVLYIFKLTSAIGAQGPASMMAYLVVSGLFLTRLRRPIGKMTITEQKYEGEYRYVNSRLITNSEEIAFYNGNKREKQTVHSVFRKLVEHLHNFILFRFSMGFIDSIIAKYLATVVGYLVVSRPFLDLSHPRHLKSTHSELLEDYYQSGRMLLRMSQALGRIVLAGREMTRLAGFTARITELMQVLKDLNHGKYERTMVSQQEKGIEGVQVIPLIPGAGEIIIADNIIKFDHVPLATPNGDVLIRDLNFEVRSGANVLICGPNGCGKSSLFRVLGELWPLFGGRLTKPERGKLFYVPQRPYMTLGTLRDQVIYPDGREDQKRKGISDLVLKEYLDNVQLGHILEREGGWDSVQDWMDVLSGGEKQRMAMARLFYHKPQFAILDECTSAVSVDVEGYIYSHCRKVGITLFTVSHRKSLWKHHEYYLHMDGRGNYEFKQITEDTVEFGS
# Chain of UniProt Q12904 (Q12904 whole entry, looked up): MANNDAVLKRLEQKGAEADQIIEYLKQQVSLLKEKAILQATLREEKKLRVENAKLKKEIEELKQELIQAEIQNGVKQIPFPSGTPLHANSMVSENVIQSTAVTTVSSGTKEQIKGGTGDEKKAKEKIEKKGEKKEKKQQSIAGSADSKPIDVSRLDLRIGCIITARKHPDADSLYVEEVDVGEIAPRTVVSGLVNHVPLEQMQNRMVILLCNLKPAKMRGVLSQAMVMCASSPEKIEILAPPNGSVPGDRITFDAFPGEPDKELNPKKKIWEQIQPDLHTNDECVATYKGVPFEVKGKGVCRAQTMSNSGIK
# Chain of UniProt Q3SY69 (Q3SY69 whole entry, looked up): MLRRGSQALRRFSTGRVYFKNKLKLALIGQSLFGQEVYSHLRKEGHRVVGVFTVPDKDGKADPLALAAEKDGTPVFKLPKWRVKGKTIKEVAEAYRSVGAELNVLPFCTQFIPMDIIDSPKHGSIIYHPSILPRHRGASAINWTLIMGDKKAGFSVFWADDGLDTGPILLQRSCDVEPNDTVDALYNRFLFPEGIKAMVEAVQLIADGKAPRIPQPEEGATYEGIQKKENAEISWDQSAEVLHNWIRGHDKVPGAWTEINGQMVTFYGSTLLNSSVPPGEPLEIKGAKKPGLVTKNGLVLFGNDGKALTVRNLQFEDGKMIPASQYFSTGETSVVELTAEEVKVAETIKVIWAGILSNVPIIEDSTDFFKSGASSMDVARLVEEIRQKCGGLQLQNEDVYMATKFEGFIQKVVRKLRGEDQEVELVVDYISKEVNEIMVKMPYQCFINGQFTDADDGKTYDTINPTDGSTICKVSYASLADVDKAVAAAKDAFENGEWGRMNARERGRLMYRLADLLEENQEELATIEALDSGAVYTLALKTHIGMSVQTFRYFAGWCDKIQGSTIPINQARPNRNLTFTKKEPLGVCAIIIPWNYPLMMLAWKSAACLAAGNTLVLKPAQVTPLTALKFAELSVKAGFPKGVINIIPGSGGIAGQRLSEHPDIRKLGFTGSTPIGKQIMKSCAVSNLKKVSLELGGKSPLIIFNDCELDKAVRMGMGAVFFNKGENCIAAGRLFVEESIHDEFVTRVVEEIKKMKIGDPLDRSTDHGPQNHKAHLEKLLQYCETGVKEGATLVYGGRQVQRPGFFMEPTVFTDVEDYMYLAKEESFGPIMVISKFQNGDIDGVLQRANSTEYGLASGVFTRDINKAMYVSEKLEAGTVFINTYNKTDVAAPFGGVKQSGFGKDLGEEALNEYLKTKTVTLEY
# Chain of UniProt Q9BR61 (Q9BR61 whole entry, looked up): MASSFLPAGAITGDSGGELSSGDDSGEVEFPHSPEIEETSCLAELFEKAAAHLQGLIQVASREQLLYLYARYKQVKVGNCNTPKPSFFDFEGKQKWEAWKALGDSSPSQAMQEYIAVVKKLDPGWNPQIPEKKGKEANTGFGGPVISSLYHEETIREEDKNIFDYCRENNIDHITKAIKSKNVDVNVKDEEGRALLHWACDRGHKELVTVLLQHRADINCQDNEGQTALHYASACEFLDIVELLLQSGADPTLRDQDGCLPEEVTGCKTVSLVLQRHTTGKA
# Chain of UniProt Q9NXW9 (Q9NXW9 whole entry, looked up): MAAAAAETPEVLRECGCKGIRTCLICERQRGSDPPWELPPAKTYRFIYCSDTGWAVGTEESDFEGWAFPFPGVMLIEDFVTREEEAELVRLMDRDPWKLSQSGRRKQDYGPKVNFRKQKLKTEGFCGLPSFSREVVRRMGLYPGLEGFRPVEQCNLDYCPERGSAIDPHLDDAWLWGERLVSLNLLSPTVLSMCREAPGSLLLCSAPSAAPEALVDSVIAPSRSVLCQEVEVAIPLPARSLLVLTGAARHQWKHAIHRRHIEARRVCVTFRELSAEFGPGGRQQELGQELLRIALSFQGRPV
# Chain of UniProt Q9NXU5 (Q9NXU5 whole entry, looked up): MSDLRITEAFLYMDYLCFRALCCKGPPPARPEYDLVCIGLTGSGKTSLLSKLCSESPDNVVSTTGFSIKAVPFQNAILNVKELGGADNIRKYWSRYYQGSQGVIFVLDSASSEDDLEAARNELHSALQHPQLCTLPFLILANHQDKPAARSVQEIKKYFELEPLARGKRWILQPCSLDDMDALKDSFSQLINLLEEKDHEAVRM
# Chain of UniProt Q3SXY8 (Q3SXY8 whole entry, looked up): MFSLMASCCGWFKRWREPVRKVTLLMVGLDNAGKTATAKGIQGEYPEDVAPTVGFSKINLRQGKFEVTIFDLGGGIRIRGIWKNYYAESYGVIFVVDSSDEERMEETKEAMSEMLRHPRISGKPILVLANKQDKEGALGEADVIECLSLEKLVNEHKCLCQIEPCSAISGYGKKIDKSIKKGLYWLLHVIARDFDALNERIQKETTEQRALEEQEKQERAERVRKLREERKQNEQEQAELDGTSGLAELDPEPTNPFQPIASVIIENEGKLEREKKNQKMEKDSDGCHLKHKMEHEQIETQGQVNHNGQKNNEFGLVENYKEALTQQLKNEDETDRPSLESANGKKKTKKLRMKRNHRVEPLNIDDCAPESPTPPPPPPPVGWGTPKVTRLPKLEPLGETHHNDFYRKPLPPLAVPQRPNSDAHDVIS
Target,log2 fold change [1],log2 fold change [2],log2 fold change [3],log2 fold change [4],log2 fold change [5]
ARL15 (UniProt Q9NXU5),0.007,-0.109,0.016,-0.029,0.014
AIMP1 isoform 2 (UniProt Q12904),-0.01,-0.235 (active),0.02,0.007,0.02
AP3D1 isoform 5 (UniProt O14617),-0.001,-0.015,-0.003,0.012,0.006
ARL13B (UniProt Q3SXY8),0.01,-0.186,-0.024,-0.064,–
ALDH1L2 (UniProt Q3SY69),0.017,0.106,0.016,-0.027,0.031
AKR1B1 (UniProt P15121),-0.018,0.24 (active),-0.004,-0.026,-0.065
ALKBH4 (UniProt Q9NXW9),0.061,0.264 (active),-0.032,-0.088,-0.012
ABCD3 (UniProt P28288),-0.019,-0.164,0.113,-0.08,0.034
ACBD6 (UniProt Q9BR61),-0.009,-0.298 (active),0.003,0.028,-0.028
